The results in this text go back to PubChem BioAssay (Tox21).

Molecules are shown by their SMILES. Where “and” joins values, the source holds several entries; their conditions need not be identical. Equal entries are not always repeated. Inconclusive results are not listed. Values without a mark were called inactive. Calls of active or inactive are those of the source. The call rests on the fitted dose curve; in most records, active means well fitted cell-killing curve with a large enough effect in the repeat runs; inconclusive means weak or mixed curves, or effect the other way; inactive means flat fitted curve, though single readings scatter.
On the % scale 0 is the no-effect control and ±100 the full control effect; potency means the concentration at half of the fitted maximal effect.

This test can be described thus: qHTS RealTime-Glo MT Cell Viability Assay in HEK293 cells - 24 hour (AID 1224886). Further: nearly all actives have a fitted effect of over 50% in size. On activity change, negative = cytotoxicity: top concentration of the series differs between compounds. The settings on record: RealTime-Glo luminescence; series mostly up to 76.8 µM; activity change, negative = cytotoxicity: at the top concentration. The text has this: National Center for Advancing Translational Sciences [NCATS]
NIH Chemical Genomics Center [NCGC]
U.S. Environmental Protection Agency [EPA]
National Institutes of Environmental Health Sciences [NIEHS]
National Toxicology Program [NTP]
U.S. Food and Drug Administration [FDA]
Measure of cell viability is critical in the cell-base assay. Analysis of cell viability is necessary for the characterization of cell responses to cytotoxic drugs and environmental stress. A RealTime-Glo MT Cell Viability Assay to monitor cell viability in real time of continues cell culture during 40 hours of compound treatment was used to screen Tox21 10K library compounds in Hek293 cells. The RealTime-Glo MT Cell Viability Assay is a nonlytic, homogeneous, bioluminescent method to measure cell viability in real time using a simple, plate-based method. The assay involves adding NanoLuc luciferase and a cell-permeant prosubstrate to cells in culture. Viable cells reduce the proprietary prosubstrate to generate a substrate for NanoLuc luciferase. This substrate diffuses from cells into the surrounding culture medium, where it is rapidly used by the NanoLuc Enzyme to produce a luminescent signal. The signal correlates with the number of viable cells, making the assay well suited for cytotoxicity studies.
Tox21 Assay Protocol Summary:
The mixture of Hek293 cell suspension and reagents were dispensed at 600cells/6 ul/well in 1536-well tissue culture treated black solid bottom plates using a Multidrop dispenser. After the assay plates were incubated at a 37 C/5% CO2 incubator for 5 hours, 23 nL of compounds dissolved in DMSO, positive and negative controls was transferred to the assay plate by a pintool work station. The plates were incubated at 37 C for 40 hours. The luminescence intensity were measured at 0h, 8h, 16h, 24h, 32h and 40h time points using ViewLux plate reader during compound treatment.
For orientation: Quantitative high-throughput screening tests each substance at several concentrations.
For `CCOC(=O)O[C@H](C)OC(=O)c1ccc2c(c1)cc(C(=O)NC1CCN(C(C)C)CC1)n2Cc1cc(-c2ccc(Cl)s2)on1`, the Potency was 11.5 µM (active).
Same read-out and setting: under `C[n+]1cc2c3c(ccc2c2ccc4cc5c(cc4c21)OCO5)OCO3` stands 0.585 µM (active).
Consider `CC(C)(C)C(=O)OCOC(=O)[C@@H]1N2C(=O)[C@@H](NC(=O)[C@H](N)c3ccccc3)[C@H]2SC1(C)C`, for which the “activity change, negative = cytotoxicity” value is 4.17% [at 35.3 µM].
With `CC(C)(C)CC(C)(C)c1ccc(OCCOCC[N+](C)(C)Cc2ccccc2)cc1`, the Potency is 19.5 µM (active) and 9.52 µM (active).
The same measure, in the same setting: with `COC(=O)C1=C(C)NC(C)=C(C(=O)OCC(C)C)C1c1ccccc1[N+](=O)[O-]` (stereo not given) the figure was 24.5 µM (active); with `CCCCCCCCCCCC(=O)NCCCN(C)C`, 43.6 µM (active).
In the case of `COc1cc(-c2ccc(N=C=O)c(OC)c2)ccc1N=C=O`, the “activity change, negative = cytotoxicity” value is -11.6% [at 35.3 µM].
On to `C[C@H]1[C@H]2CC[C@H]3[C@@H]4CC=C5C[C@@H](N(C)C)CC[C@]5(C)[C@H]4CC[C@]23CN1C`, for which the “activity change, negative = cytotoxicity” value was -28% [at 35.3 µM].
The same measure, in the same setting: with `CC(C)C(C)(C)C(C)(C)C(C)(C)S` the figure was -4.18%; with `CCN(C(=O)c1cc(C)cc(OC[C@H](C)Nc2ccncc2)c1)C(C)C`, -10.8% [at 35.3 µM].
On the same count and under the same terms, under `Cc1cccc(N(C)C(=S)Oc2ccc3c(c2)C2CCC3C2)c1` (stereo not given) stands -17.5% [at 35.3 µM]; under `O=C(OC[C@H]1O[C@@H](OC(=O)c2cc(O)c(O)c(OC(=O)c3cc(O)c(O)c(O)c3)c2)[C@H](OC(=O)c2cc(O)c(O)c(OC(=O)c3cc(O)c(O)c(O)c3)c2)[C@@H](OC(=O)c2cc(O)c(O)c(OC(=O)c3cc(O)c(O)c(O)c3)c2)[C@@H]1OC(=O)c1cc(O)c(O)c(OC(=O)c2cc(O)c(O)c(O)c2)c1)c1cc(O)c(O)c(OC(=O)c2cc(O)c(O)c(O)c2)c1`, -14.1% [at 15.8 µM].
For the compound `CC[C@@]1(O)C(=O)OCc2c1cc1n(c2=O)Cc2cc3c(CN(C)C)c(O)ccc3nc2-1`, the Potency was 0.0849 µM (active).
On to `Cc1ccc(O)c2ncccc12`, for which the “activity change, negative = cytotoxicity” value was -4.41% [at 35.3 µM].
Turning to `NC(=O)C1(N2CCCCC2)CCN(CCCN2c3ccccc3CCc3ccc(Cl)cc32)CC1`, the Potency was 21.3 µM (active).
On the same count and under the same terms, with `Cc1cc(CCN2CCN(c3nsc4ccccc34)CC2)cc2c1NC(=O)CC2(C)C` the figure was 6.92 µM (active).
As to `Clc1ccc2n[nH]nc2c1`, the “activity change, negative = cytotoxicity” value was 17.2%.
In the case of `CCCCCCCCCCCCCCCCCC[N+](C)(C)Cc1ccccc1`, the Potency was 6.23 µM (active).
For `NC(=O)NS(=O)(=O)c1ccc(N)cc1`, the “activity change, negative = cytotoxicity” value was 3.35% [at 35.3 µM].
With `O=C(Nc1cccc(Cl)c1)OCC#CCCl`, the Potency was 49 µM (active).
Take `CCC(C)(C)C1CCCCC1OC(C)=O` (stereo not given): the “activity change, negative = cytotoxicity” value is 12%.
As for `CC(C)n1nc(-c2cc3cc(O)ccc3[nH]2)c2c(N)ncnc21`, the Potency was 0.301 µM (active).
On the same count and under the same terms, under `Nc1c2ccccc2nc2ccccc12` stands 7.66 µM (active) and 21.3 µM (active); under `O=C(c1ccc(O)cc1O)c1ccc(O)cc1O`, “inactive”.
Turning to `Cc1cccc(S(=O)(=O)O)c1C`, the “activity change, negative = cytotoxicity” value is -1.99%.
With `CCOc1nc2cccc(C(=O)OC(C)OC(=O)OC3CCCCC3)c2n1Cc1ccc(-c2ccccc2-c2nn[nH]n2)cc1` (stereo not given), the Potency was 9.76 µM (active).
With `O=C(Oc1cccc2cccnc12)c1ccccc1`, the “activity change, negative = cytotoxicity” value is -21.4% [at 35.3 µM].
The same measure, in the same setting: under `O=C(Oc1ccccc1)c1ccccc1C(=O)Oc1ccccc1` stands -4.12%; under `O=C(O)c1c(Cl)cccc1Cl`, 0.172%.
Turning to `CS(=O)(=O)CCNCc1ccc(-c2ccc3ncnc(Nc4ccc(OCc5cccc(F)c5)c(Cl)c4)c3c2)o1`, the Potency is 21.3 µM (active).
On to `Clc1ccccc1C(c1ccccc1)(c1ccccc1)n1ccnc1`, for which the Potency is 21.9 µM (active) and 6.01 µM (active).
Same read-out and setting: under `CCCCCCCCCCCCCCCC[N+](C)(C)CCN(Cc1ccc(OC)cc1)c1ncccn1` stands 1.07 µM (active).
On to `CC(=O)SC[C@@H](Cc1ccccc1)C(=O)NCC(=O)OCc1ccccc1`, for which the “activity change, negative = cytotoxicity” value was -0.0676% [at 35.3 µM].
In the case of `CC(C)(C)CC(C)(C)c1ccc(O)c(Cc2ccc(Cl)cc2Cl)c1`, the Potency was 23.9 µM (active).
Consider `CCc1cc(SCc2sc(-c3ccc(C(F)(F)F)cc3)nc2CN2CCN(c3ccc(OC)cc3)CC2)ccc1OCC(=O)O`, for which the Potency was 21.9 µM (active).
Turning to `Cc1cccc(CN2CCN(C(c3ccccc3)c3ccc(Cl)cc3)CC2)c1` (stereo not given), the “activity change, negative = cytotoxicity” value was -10.3% [at 35.3 µM].
For `On1ccccc1=S`, the Potency was 3.85 µM (active).
Same read-out and setting: under `CC/C(=C(\c1ccc(O)cc1)c1ccc(OCCN(C)C)cc1)c1ccccc1` stands 21.9 µM (active); under `CC(=O)N1CCN(c2ccc(OC[C@H]3CO[C@](Cn4ccnc4)(c4ccc(Cl)cc4Cl)O3)cc2)CC1`, 21.9 µM (active).
In the case of `CC1(C)CCC(C)(C)c2cc(C(=O)Nc3ccc(C(=O)O)cc3)ccc21`, the “activity change, negative = cytotoxicity” value was -12.7%.
